From PubChem BioAssay (Tox21) come the findings set out here.

A number with no mark means an inactive call. Active and inactive are the calls of the source. Unless noted, calls come from the whole dose curve; as a rule, active = well fitted curve in the direction sought with a large enough effect in the repeat runs; inconclusive = weak or mixed curves; inactive = no such curve, though single readings can be large; an effect the other way counts as inactive or inconclusive.

The nature of assay [1]: qHTS assay to identify small molecule antagonists of the glucocorticoid receptor (GR) signaling pathway - cell viability counter screen (AID 720693). Note: nearly all actives have a fitted effect of over 55% in size. Note: potency is the fitted concentration of half-maximal effect.
A short description of assay [2]: qHTS assay for identifying genotoxic compounds that show differential cytotoxicity against isogenic chicken DT40 cell lines with known DNA damage response pathways - wild type cell line (AID 743012). Note: nearly all actives have a fitted effect of over 60% in size. Note: potency is the fitted concentration of half-maximal effect. The method in brief:
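Using parental DT40 (300 cells/well), compounds delivered in DMSO incubate 40 h at 37 C/5% CO2. CellTiter-Glo reagent then stands 30 min at room temperature, and luminescence gives cell viability.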

Assay [3] in a line: qHTS assay for identifying genotoxic compounds that show differential cytotoxicity against isogenic chicken DT40 cell lines with known DNA damage response pathways - Rev3 mutant cell line (AID 743014). Note: nearly all actives have a fitted effect of over 55% in size. Note: potency is the fitted concentration of half-maximal effect.
The nature of assay [4]: qHTS assay for identifying genotoxic compounds that show differential cytotoxicity against isogenic chicken DT40 cell lines with known DNA damage response pathways - Rad54/Ku70 mutant cell line (AID 743015). Note: nearly all actives have a fitted effect of over 60% in size. Note: potency is the fitted concentration of half-maximal effect.
Assay [5] can be described thus: qHTS assay to identify small molecule antagonists of the androgen receptor (AR) signaling pathway - cell viability counter screen (AID 743033; note: nearly all actives have a fitted effect of over 45% in size; note: potency is the fitted concentration of half-maximal effect).
Assay [6] in a line: qHTS assay to identify small molecule antagonists of the androgen receptor (AR) signaling pathway using the MDA cell line - cell viability counter screen (AID 743041; note: nearly all actives have a fitted effect of over 45% in size; note: potency is the fitted concentration of half-maximal effect). The method, boiled down: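 MDA-kb2 AR-luc cells (MMTV-luciferase, AR/GR responsive) treated with compounds plus R1881 agonist for 16 h at 37C. CellTiter-Fluor added at 15.5 h; fluorescence read after 30 min in the same wells.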

Assay [7] is described as follows: qHTS assay to identify small molecule antagonists of the thyroid receptor (TR) signaling pathway - cell viability counter screen (AID 743064). Note: nearly all actives have a fitted effect of over 50% in size. Note: potency is the fitted concentration of half-maximal effect. The method, boiled down: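 Fluorescence from CellTiter-Fluor, added after 23.5 h exposure at 37 °C, reported viability of GH3.TRE-Luc cells co-treated with compound and 1 nM T3. Measured in the same wells as the luciferase TR readout.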

Assay [8] can be described thus: qHTS assay to identify small molecule antagonists of the thyroid receptor (TR) signaling pathway (AID 743065). Note: nearly all actives have a fitted effect of over 55% in size. Note: potency is the fitted concentration of half-maximal effect. The method, boiled down:
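GH3.TRE-Luc rat pituitary cells (two TREs driving luciferase) were dosed with compound, then stimulated with 1 nM T3 (final) for 23.5 h at 37 C. ONE-Glo luminescence was the read-out, with CellTiter-Fluor fluorescence as the cytotoxicity counter-screen.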

In assay [9] the test system is thyroid hormone receptor (rat, GH3 cells). Description: qHTS assay to identify small molecule agonists of the thyroid receptor (TR) signaling pathway (AID 743066; calls by dose curve).
Assay [10] deals with Estrogen receptor (Homo sapiens) (UniProt P03372). Briefly: qHTS assay to identify small molecule antagonists of the estrogen receptor alpha (ER-alpha) signaling pathway (AID 743069; active = well fitted curve in the direction sought with a large enough effect in the signal ratio in the repeat runs, not every such curve was filed as active; inconclusive = weak or mixed curves, or effect the other way; inactive = no such curve, though single readings can be large or run the other way; the % refers to the signal ratio; note: potency is the fitted concentration of half-maximal effect). The method in brief:
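HEK293 ER-alpha-UAS-bla GripTite cells, held overnight in 2% charcoal-stripped FBS, 5,000 cells/well, preincubated 4 h, then compound plus 17beta-estradiol for 18 h at 37C. Beta-lactamase read by LiveBLAzer B/G FRET substrate, 2 h at room temperature.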

Assay [11] in a line: qHTS assay to identify small molecule antagonists of the estrogen receptor alpha (ER-alpha) signaling pathway - cell viability counter screen (AID 743074; calls by dose curve;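 note: HEK293 cells carrying ER-alpha-UAS-bla reporter stimulated with 17beta-estradiol; nearly all actives have a fitted effect of over 45% in size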; note: potency is the fitted concentration of half-maximal effect).
Assay [12] concerns the target Estrogen receptor (Homo sapiens) (UniProt P03372). Briefly: qHTS assay to identify small molecule agonists of the estrogen receptor alpha (ER-alpha) signaling pathway (AID 743075; calls by dose curve; note: potency is the fitted concentration of half-maximal effect). The settings on record: HEK293 ER-alpha-UAS-bla, beta-lactamase FRET ratio, 18 h; activation: at 70.1 µM (top of the series).
Assay [13] has the same target. Briefly: qHTS assay to identify small molecule agonists of the estrogen receptor alpha (ER-alpha) signaling pathway using the BG1 cell line (AID 743079). Note: nearly all actives have a fitted effect of over 20% in size. The settings on record: BG1Luc4E2 cells, ERE-luciferase agonist, 22 h; at 70.3 µM (top of the series).
The nature of assay [14]: qHTS assay to identify small molecule antagonists of the estrogen receptor alpha (ER-alpha) signaling pathway using the BG1 cell line (AID 743080; calls by dose curve;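 note: BG1 cells stimulated with 17beta-estradiol alongside compound; nearly all actives have a fitted effect of over 25% in size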; note: potency is the fitted concentration of half-maximal effect). The method, boiled down:
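BG1-Luc-4E2 cells (endogenous full-length ER-alpha, 4xERE luciferase) hormone-starved 5 days in charcoal-stripped FBS, plated 4,000/well for 24 h, then compound plus 17beta-estradiol for 21.5 h at 37 C; ONE-Glo luminescence read.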

Assay [15] in a line: qHTS assay to identify small molecule antagonists of the estrogen receptor alpha (ER-alpha) signaling pathway using the BG1 cell line - cell viability counter screen (AID 743081).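 Note: compound given together with 17beta-estradiol as the ER stimulus; nearly all actives have a fitted effect of over 45% in size.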 Note: potency is the fitted concentration of half-maximal effect.
In assay [16] the target is Aromatase (Homo sapiens) (UniProt P11511). Briefly: qHTS assay to identify aromatase inhibitors (AID 743083). Note: nearly all actives have a fitted effect of over 55% in size. Note: potency is the fitted concentration of half-maximal effect.
Chain of Aromatase (Homo sapiens) (P11511 whole entry, looked up): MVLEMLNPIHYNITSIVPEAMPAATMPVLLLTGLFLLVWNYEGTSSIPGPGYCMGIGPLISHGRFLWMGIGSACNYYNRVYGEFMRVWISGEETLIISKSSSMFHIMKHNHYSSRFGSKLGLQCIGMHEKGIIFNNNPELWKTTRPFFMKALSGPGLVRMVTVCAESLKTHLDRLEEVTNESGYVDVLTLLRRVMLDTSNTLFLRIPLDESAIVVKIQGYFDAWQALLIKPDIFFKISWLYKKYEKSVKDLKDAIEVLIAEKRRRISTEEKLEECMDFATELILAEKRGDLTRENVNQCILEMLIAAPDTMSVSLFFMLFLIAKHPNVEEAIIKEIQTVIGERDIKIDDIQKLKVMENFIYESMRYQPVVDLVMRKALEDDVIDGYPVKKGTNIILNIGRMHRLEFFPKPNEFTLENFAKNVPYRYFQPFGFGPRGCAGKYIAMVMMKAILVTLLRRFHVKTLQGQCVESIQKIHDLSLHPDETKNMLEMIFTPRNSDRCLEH
A short description of assay [17]: qHTS assay to identify aromatase inhibitors - cell viability counter screen (AID 743084). Note: potency is the fitted concentration of half-maximal effect.
Assay [18] concerns the target Androgen receptor (Homo sapiens) (UniProt P10275). Description: qHTS assay to identify small molecule agonists of the androgen receptor (AR) signaling pathway using the MDA cell line (AID 743040; note: nearly all actives have a fitted effect of over 20% in size). The method, boiled down: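 MDA-kb2 breast carcinoma cells carrying MMTV-luciferase (responsive to AR and GR), plated 5 h then treated 16 h with compounds at 37C, 0% CO2. Read-out was ONE-Glo luminescence after 30 min at room temperature.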

The target is the same in assay [19]. Briefly: qHTS assay to identify small molecule antagonists of the androgen receptor (AR) signaling pathway using the MDA cell line (AID 743042; note: nearly all actives have a fitted effect of over 55% in size; note: potency is the fitted concentration of half-maximal effect). The method in brief: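 MDA-kb2 breast carcinoma cells carrying MMTV-luciferase (AR/GR responsive) were co-treated with compounds and the agonist R1881 for 16 h at 37C. Inhibition read as ONE-Glo luminescence; CellTiter-Fluor fluorescence measured in parallel for cytotoxicity.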
% is set by controls: 0 for no effect and ±100 for the full control effect.

Chain of Androgen receptor (Homo sapiens) (P10275 whole entry, looked up): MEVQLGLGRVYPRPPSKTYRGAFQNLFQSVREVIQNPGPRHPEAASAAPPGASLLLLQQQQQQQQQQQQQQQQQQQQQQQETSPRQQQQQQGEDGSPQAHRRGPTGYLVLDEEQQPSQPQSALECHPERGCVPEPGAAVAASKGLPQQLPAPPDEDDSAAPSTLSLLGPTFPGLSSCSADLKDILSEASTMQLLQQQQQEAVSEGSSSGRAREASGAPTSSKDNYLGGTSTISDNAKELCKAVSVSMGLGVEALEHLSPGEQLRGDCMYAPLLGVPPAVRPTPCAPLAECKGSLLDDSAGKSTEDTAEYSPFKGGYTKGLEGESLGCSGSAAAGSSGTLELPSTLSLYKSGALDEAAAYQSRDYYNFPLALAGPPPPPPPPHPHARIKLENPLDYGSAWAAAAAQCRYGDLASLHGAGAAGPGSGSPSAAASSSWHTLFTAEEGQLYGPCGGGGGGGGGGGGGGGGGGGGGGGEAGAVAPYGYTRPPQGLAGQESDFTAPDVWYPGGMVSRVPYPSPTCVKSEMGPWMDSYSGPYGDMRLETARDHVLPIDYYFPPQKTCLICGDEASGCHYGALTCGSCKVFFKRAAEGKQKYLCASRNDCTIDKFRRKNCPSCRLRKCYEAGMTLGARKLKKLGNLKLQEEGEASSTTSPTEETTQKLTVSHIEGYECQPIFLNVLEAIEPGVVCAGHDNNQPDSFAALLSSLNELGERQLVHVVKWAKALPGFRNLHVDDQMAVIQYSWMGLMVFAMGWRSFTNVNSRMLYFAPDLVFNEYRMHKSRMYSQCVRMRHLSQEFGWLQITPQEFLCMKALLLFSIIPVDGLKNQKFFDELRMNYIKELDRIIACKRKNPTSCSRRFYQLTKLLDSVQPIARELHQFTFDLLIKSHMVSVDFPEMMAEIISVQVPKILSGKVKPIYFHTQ
Chain of Estrogen receptor (Homo sapiens) (P03372 whole entry, looked up): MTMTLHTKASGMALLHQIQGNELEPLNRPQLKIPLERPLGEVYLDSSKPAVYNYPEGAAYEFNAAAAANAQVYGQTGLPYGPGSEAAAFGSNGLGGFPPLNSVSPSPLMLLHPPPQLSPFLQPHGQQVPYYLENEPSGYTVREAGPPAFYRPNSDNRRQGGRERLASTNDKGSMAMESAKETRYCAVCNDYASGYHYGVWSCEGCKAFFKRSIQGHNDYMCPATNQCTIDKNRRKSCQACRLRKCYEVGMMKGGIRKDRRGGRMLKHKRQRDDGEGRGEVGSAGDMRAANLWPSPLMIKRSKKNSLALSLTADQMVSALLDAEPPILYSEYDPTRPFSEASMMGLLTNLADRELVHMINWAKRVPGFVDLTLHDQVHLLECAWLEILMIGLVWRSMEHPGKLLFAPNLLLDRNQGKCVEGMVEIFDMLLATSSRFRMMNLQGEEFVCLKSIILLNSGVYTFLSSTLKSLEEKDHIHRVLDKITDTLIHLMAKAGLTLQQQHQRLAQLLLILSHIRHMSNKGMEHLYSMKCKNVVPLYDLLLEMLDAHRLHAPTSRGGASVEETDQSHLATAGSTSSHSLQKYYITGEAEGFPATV

As to `CC(=O)OCC(C)OC(C)=O` (stereo unspecified), the Potency entry in assay [1], in assay [2], in assay [3], in [4], in assay [5] and in assay [6] was “inactive” throughout. Moreover, the Potency result in assay [7], in assay [8], in assay [9], in assay [10], in assay [11] and in assay [12] was “inactive” throughout. Further, the Potency entry in assay [14], in [15], in assay [16] and in assay [17] was “inactive” throughout. Moreover, the activation in assay [13] is 5.73%.
With `O=C(OCC1CO1)C1CCCCC1C(=O)OCC1CO1` (stereo unspecified), the Potency entry in assay [1], in [5], in assay [18], in [19], in assay [9] and in assay [11] was “inactive” in each case. The Potency in assay [2] was 8.64 µM (active); in [3] it was 0.77 µM (active); in assay [4] it was 9.7 µM (active); in assay [7], 54.5 µM (active); in [8], 27.3 µM (active); in assay [17], 48.6 µM (active).
Turning to `CCCCCCCCCCn1cc[n+](CCCCCCCCCC)c1C`, the Potency in [1] was 13.8 µM (active); in [2], 0.273 µM (active); in assay [3] it was 0.109 µM (active); in assay [4], 0.122 µM (active); in assay [5], 4.37 µM (active); in assay [6], 24.4 µM (active). The Potency in assay [19] is 2.17 µM (active); in [7], 6.87 µM (active); in assay [8], 3.86 µM (active); in assay [10], 61.7 µM [cytotoxic] (active); in [11], 19.5 µM (active); in assay [14], 8.64 µM (active). In addition, the Potency in assay [15] was 48.6 µM (active); in assay [16], 5.45 µM (active); in assay [17], 24.4 µM (active).
Regarding `[Cl][Bi]([Cl])([c]1ccccc1)([c]1ccccc1)[c]1ccccc1`, the Potency in assay [1] is 48.7 µM (active); in assay [2] it was 1.36 µM (active); in [3], 2.16 µM (active); in [4], 2.42 µM (active); in assay [5], 12.2 µM (active); in assay [6] it was 27.1 µM (active). For the same compound, the Potency was 13.6 µM (active) in assay [19]; 1.71 µM (active) in [7]; 0.682 µM (active) in assay [8]; 48.7 µM (active) in assay [11]; 6.13 µM [inconclusive] (active) in [12]; 60.8 µM (active) in assay [15]. Further, the Potency is 6.82 µM (active) in assay [16] and 7.65 µM (active) in assay [17]. Further, the Potency entry in [18] was “inactive”.
On to `C=CC(=O)OCC(CO)(COCC(COC(=O)C=C)(COC(=O)C=C)COC(=O)C=C)COC(=O)C=C`, for which the Potency in assay [1] was 4.31 µM (active); in assay [2] it was 0.34 µM (active); in assay [3], 0.428 µM (active); in assay [4] it was 0.303 µM (active); in [5], 3.84 µM (active); in assay [6] it was 1.2 µM (active). In addition, the Potency in assay [19] is 1.07 µM (active); in [7] it was 1.52 µM (active); in [11] it was 21.6 µM (active); in assay [12] it was 10.8 µM [inconclusive] (active); in assay [15], 13.5 µM (active); in [16], 2.4 µM (active). For the same compound, in [17], the Potency was 1.7 µM (active). In addition, the Potency entry in assay [18] is “inactive”.
As for `Cc1cc(O)c(C(C)(C)C)cc1C(C)(C)C`, the Potency in assay [1] is 43.6 µM (active); in assay [2], 10.9 µM (active); in assay [3] it was 6.86 µM (active); in [4], 13.7 µM (active); in [5], 21.9 µM (active); in assay [19], 54.5 µM (active). Moreover, the Potency was 24.3 µM (active) in assay [7]; 21.7 µM (active) in [8]; 17.4 µM (active) in [11]; 54.5 µM (active) in assay [16]; 54.5 µM (active) in [17]. Further, the Potency entry in [9] and in assay [15] was “inactive” throughout.
